# Assay outcomes from PubChem.
# Most compounds without a hit are left out; they make up all but 12% or so of the library.
# Cycloheximide cs: Cycloheximide Counterscreen for Small Molecule Inhibitors of Shiga Toxin. 300,000 compounds, 12% hits. cell reporter, cycloheximide protein synthesis inhibition counterscreen. max response, %. AID 2314, 2010; in the data active = max response mostly above about 13%, no sharp cut-off; inactive = mostly below about 14%; also: read at 38.3 µM for the half of the compounds with a filed dose; 0% is about no effect
# Marburg entry inh: qHTS for inhibitors of binding or entry into cells for Marburg Virus. 300,000 compounds, 1.8% hits. Marburg virus pseudotyped entry inhibition, cell reporter. Potency, µM (titrated, usually from 37.8 µM), for the others: top-dose activity change, negative = inhibition, actives largely listed as inhibitors; calls by dose curve; tested in HEK293 cells; also: potency is read from the fitted curve at half-maximal effect; % is scaled to controls: 0 for no effect and ±100 for the full control effect
# LASV entry inh: qHTS for Inhibitors of binding or entry into cells for Lassa Virus; Lassa virus pseudotype entry inhibition, cell reporter; Potency, µM (series often up to 37.9 µM), for the others: at the highest dose activity change, negative = inhibition, actives largely listed as inhibitors; 300,000 compounds, 1.2% hits; AID 540256, 2011; calls by dose curve; tested in HEK293 cells; also: potency is read from the fitted curve at half-maximal effect; % is scaled to controls: 0 for no effect and ±100 for the full control effect; nearly all actives have a fitted effect of over 50% in size
# Shiga toxin inh: A qHTS for Small Molecule Inhibitors of Shiga Toxin | Vero cells, Shiga toxin protein synthesis inhibition reporter | inhibition, % at 38.7 µM | 290,000 compounds, 9.2% hits; in the data active = inhibition mostly above about 28%, no sharp cut-off; inactive = mostly below about 43%; also: 0% is about no effect
# * marks the source's active call; other numbers are inactive results; ? = inconclusive; nt = not tested or not shown; [ ] = remark or other dose.
SMILES,Cycloheximide cs,Marburg entry inh,LASV entry inh,Shiga toxin inh
Cc1ccc(N2C(=O)NC(NS(=O)(=O)c3ccc(Cl)cc3)(C(F)(F)F)C2=O)cc1C (centres undefined),nt,1%[46.1 µM],-29%[46.1 µM],nt
CC(C#N)Sc1ncnc2sc(-c3ccccc3)cc12 (centres undefined),15,0%[46.1 µM],-11%,24
CSc1nc(N)c2ncn([C@H]3O[C@H](COP(=O)(O)OP(=O)(O)O)[C@@H](O)[C@@H]3O)c2n1,nt,8%,nt,nt
O=C(COc1ccc2c(c1)CCC2)N1CCc2ccccc21,43*,0%,-16%,98*
Cn1c(-c2ccncc2)nc2ccccc21,1,nt,nt,nt
O=C(N=Nc1c(O)[nH]c2ccccc12)c1ccco1,45*,-29%[46.1 µM],-20%,65*
Cc1cccc(OCCOC(=O)Nc2ccccc2)c1,16*,6%,-2%,-31
Cc1cccc(Nc2nc(N)c([N+](=O)[O-])c(N3CCOCC3)n2)c1,-3,5.6µM*,-2%,17
CCOc1ccc2[nH]c(=O)c(CN(Cc3nnnn3Cc3ccco3)C3CCCCC3)cc2c1,6,10µM*,?,-17
Cc1cccc(NC(=S)N/N=C/c2c[nH]c3ccccc23)c1,14*,?,?,40*
Cc1cccc(NC(=O)Nc2ccc(C)c(C)c2)n1,24*,?,?,54*
O=C(c1cc2ccccc2oc1=O)N1CCN(C(=O)C2CCCO2)CC1 (centres undefined),1,5%,50%[14.3 µM],12
O=c1c2cc(Br)ccc2[nH]c(=S)n1Cc1ccccn1,24*,-7%,18%,11
Cn1cccc1C(=O)OCC(=O)N1c2ccccc2NC(=O)C1(C)C,-3,nt,nt,-13
Cc1ccc(NC(=O)Cc2ccc(Cl)cc2)nc1,nt,5%,?,nt
CCn1c(=S)sc2c(=O)[nH]c(SCC(=O)Nc3cc(OC)ccc3OC)nc21,0,nt,nt,16
Cc1cccc(N2CCN(c3ncnc4c3cnn4-c3ccc(Cl)cc3)CC2C)c1 (centres undefined),nt,nt,-1%[46.1 µM],nt
N#Cc1c2n(c(=S)n(-c3ccccc3)c1=O)CCCCC2,14*,4%[46.1 µM],-8%[46.1 µM],-7
CC(C)c1ccc(C(=O)OCC(=O)NC2CCCC2)cc1,27*,nt,nt,31
C=CCn1c(SCC(=O)NCC)nnc1-c1cc2c(s1)CCC(CC)C2 (centres undefined),42*,0%,0%,94*
CCC(C(=O)N1CCCCCC1)n1nc(C)n2c(cc3occc32)c1=O (centres undefined),5,nt,nt,-9
COc1cccc(C(=O)Nc2ccc3c(c2)OCO3)c1OC,48*,?,?,89*
CCOCc1nnc(NC(=O)c2cccc(OC)c2)s1,25*,nt,nt,57*
C[C@@H](NC(=O)[C@@H]1Cc2ccccc2CN1)C(=O)Nc1ccc2c(c1)OCO2,17*,nt,nt,10
O=C(CSc1ncnc2c1cnn2-c1cccc(Cl)c1)NCC1CCCO1 (centres undefined),-1,-8%,?,16
SMILES,Cycloheximide cs,Marburg entry inh,LASV entry inh,Shiga toxin inh
Cc1cc(C(=O)COC(=O)CNC(=O)c2ccc(Cl)c(Cl)c2)c(C)n1Cc1ccco1,-2,?,?,14
CCN1C[C@]2(C)CC[C@H](O)[C@@]34C5C[C@@H]6[C@@H](OC)C[C@@](O)(C5[C@H]6O)[C@@H](CC23)[C@@H]14 (some centres undefined),nt,3%,nt,nt
Cc1cccc(-n2ncc3c(NC(C)C)ncnc32)c1,53*,-1%,nt,79*
CSc1ncccc1C(=O)Nc1nc(C(C)(C)C)cs1,21*,14%[46.1 µM],nt,18*
COc1ccc(/C=N/NC(=O)c2ccco2)cc1Cn1nc(C)cc1C,34*,-16%,10%,67*
N#CC1=C(SCc2ccccc2Cl)NC(=O)C(C(N)=O)C1 (centres undefined),-4,-1%,-16%,12
Cc1cc(C)cc(NC(=O)C(=O)NCCCN2CCOCC2)c1,7,5%[46.1 µM],3%,-13
COc1cccc(C(=O)NCCS(=O)(=O)N2CC(C)CC(C)C2)c1 (centres undefined),nt,4%,1%,nt
CCn1cnc2sc(C(=O)Oc3ccc(Br)cc3)c(C)c2c1=O,30*,23%[46.1 µM],4%,64*
C=CCOC(=O)Cn1cnc2c(sc3nc(C)cc(C)c32)c1=O,46*,7%[46.1 µM],nt,72*
CCc1c(C(=O)NCCc2ccc(N3CCCCC3)cc2)[nH]c2ccc(Cl)cc12,nt,-2%,-33%,nt
O=C(CCc1ccccc1)NC(NC(=S)Nc1ccc(Cl)cc1)C(Cl)(Cl)Cl (centres undefined),-2,11µM*,?,-11
COc1c(C)cccc1C(=O)NC(=S)Nc1ccccc1N1CCCC1,30*,nt,nt,12
CCC(=O)C1CCCN(C(=O)c2ccc3nc(-c4cccc(OC)c4)oc3c2)C1 (centres undefined),45*,nt,nt,69*
COc1ccc(/C=N\Nc2ccccn2)c(OC)c1,39*,nt,nt,43
CCOc1ccc(CCNC(=O)COC(=O)/C=C/c2ccc(OCC#N)c(OC)c2)cc1OCC,-3,5%,-36%,-3
COc1ccc(-c2ccc(-c3noc(-c4ccccc4C)n3)c(OC)n2)cc1,-1,14%,4%,-12
O=C(O)c1cccc(NC(=S)NC(=O)c2cccc(OCc3ccccc3)c2)c1,14*,nt,nt,39*
O=S(=O)(c1ccc(Cl)s1)N1CCN(C/C=C/c2ccccc2)CC1,13,?,23µM*,9
O=C(CC1SC2=NCCN2C1=O)Nc1ccccc1 (centres undefined),6,4%,-2%,10
O=C(Nc1cc(F)ccc1F)c1ccc(CN2CC(=O)N3CCCCC3C2=O)cc1 (centres undefined),nt,nt,2%[46.1 µM],nt
COC(=O)C1=C(C)N(Cc2cccnc2)C(=O)/C1=C\c1sccc1C,1,7%[46.1 µM],-3%[46.1 µM],19
Cc1[nH]n2c(=O)cc(-c3ccc(Cl)cc3)nc2c1-c1ccccc1,nt,11µM*,2.5µM*,nt
CCOC(=O)C1=C(CSc2nc(C)cc(C)c2C#N)OC(N)=C(C#N)[C@H]1c1cccs1,nt,-29%[46.1 µM],nt,nt
CC1=C(C(=O)OCCCCCl)C(c2cc3c(cc2Br)OCO3)NC(=O)N1 (centres undefined),-2,-25%[46.1 µM],-12%[46.1 µM],nt
SMILES,Cycloheximide cs,Marburg entry inh,LASV entry inh,Shiga toxin inh
Cc1ccc(C(=O)Nc2ccc3oc(-c4cccnc4)nc3c2)c(Cl)c1,nt,10%[46.1 µM],22%[46.1 µM],nt
Cc1ccc2c(c1)N(C(=O)CCC(=O)NCc1ccccc1Cl)CC(C)O2 (centres undefined),nt,?,1%[46.1 µM],nt
N=C1CCC(=N)c2c1c(O)c1ccccc1c2O,13*,?,7%[46.1 µM],4
Cc1ccc2[nH]c3nc(CCCn4ccnc4-c4ccccc4)nnc3c2c1,nt,4%[14.2 µM],nt,nt
CCC(=O)NC(c1ccccc1)c1nc2ccccc2[nH]1 (centres undefined),44*,25%,?,68*
CC(C)CCN1CCN(Cc2coc3ccccc3c2=O)CC1CCO (centres undefined),12,21%[46.1 µM],10%[46.1 µM],23
COc1ccc(NC(=O)c2nc3nccc(C)n3n2)cn1,33*,?,14%,44*
Cc1ccc(C(=O)/C=C/Nc2cccc(O)c2)cc1,9.7*,?,?,-4
